Our source for the HSV-1 infection values is the supplement of paper PMC11537057.

Where a name gives a salt, the structure may show the parent alone. Among all 1,700 compounds or so, about 15 (0.9%) showed activity. This is one part of a sample in which actives are shown more often than they occur. Values without a mark were called inactive.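 The calls were made as follows: active = infection cut by 80% or more with cell growth above 90% in both runs; inactive = the rest.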

The test system of this assay is HSV-1 strain 17 YFP-ICP4 in A549. Put plainly: HSV-1 infection relative to DMSO (ICP4-YFP per H2B-RFP signal); higher = more viral infection (less antiviral activity), active = hit call of the paper. The note with it: 10 µM; 48 h; MOI: 0.1. On the procedure: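 Selleck FDA-approved library (L1300) screened in duplicate at 10 µM on A549 H2B-mRuby cells in 384-well plates, infected with HSV-1 strain 17 YFP-ICP4 at MOI 0.1 one hour before drug addition. Imaged after 2 days at 37°C. Cell growth (H2B-RFP) and infection (ICP4-YFP) are expressed as % of DMSO-treated wells. Hits: growth >90% and infection <20% of DMSO.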
In the case of `O=C(O)CCCC[C@@H]1CCSS1` (racemic) [Thioctic acid], the HSV-1 infection was 66.1%.

`N=C(N)NCCC[C@@H](NC(=O)[C@@H]1CCCN1C(=O)[C@@H]1CSSCCC(=O)N[C@@H](Cc2ccc(O)cc2)C(=O)N[C@@H](Cc2ccccc2)C(=O)N[C@@H](CCC(N)=O)C(=O)N[C@@H](CC(N)=O)C(=O)N1)C(=O)NCC(N)=O` [Desmopressin Acetate]: the HSV-1 infection is 103%.

For the compound `NC(=O)CCC(N)C(=O)O` (racemic) [DL-Glutamine], the HSV-1 infection is 114%.

Take `COc1ccc(Cl)c(Nc2nc3ccccc3nc2NS(=O)(=O)c2cccc(NC(=O)C(C)(C)N)c2)c1` [Pilaralisib (XL147)]: the HSV-1 infection is 93.5%.

On to `COc1ccc(-c2nc3cc(C4=NNC(=O)CC4C)ccc3[nH]2)cc1` (centres undefined) [Pimobendan], for which the HSV-1 infection was 68.5%.

In the case of `CC(=O)[C@@]1(O)CC[C@H]2[C@@H]3CCC4=CC(=O)CCC4=C3[C@@H](c3ccc(N(C)C)cc3)C[C@@]21C` [Ulipristal], the HSV-1 infection is 91.8%.

Take `CCCN(CCC)C(=O)C1=Cc2ccc(-c3ccc(C(=O)N4CCCC4)cc3)cc2N=C(N)C1` [Motolimod (VTX-2337)]: the HSV-1 infection was 82.9%.

For the compound `CN[C@H]1C(=O)N[C@@H]2Cc3ccc(cc3)Oc3cc4cc(c3O[C@@H]3O[C@H](C(=O)O)[C@@H](O)[C@H](O)[C@H]3NC(=O)CCCCCCCCC(C)C)Oc3ccc(cc3Cl)[C@@H](O)[C@@H]3NC(=O)[C@H](NC(=O)[C@@H]4NC(=O)[C@@H](NC2=O)c2cc(cc(O)c2Cl)Oc2cc1ccc2O)c1ccc(O)c(c1)-c1c(O[C@H]2O[C@H](CO)[C@@H](O)[C@H](O)[C@@H]2O)cc(O)cc1[C@@H](C(=O)NCCCN(C)C)NC3=O` [Dalbavancin], the HSV-1 infection was 95.9%.

In the case of `CCCCN1CCCC[C@H]1C(=O)Nc1c(C)cccc1C` [Levobupivacaine HCl], the HSV-1 infection is 70.8%.

As for `COc1ccc([C@H]2CNC(=O)C2)cc1OC1CCCC1` [S- (+)-Rolipram], the HSV-1 infection was 97.4%.

Consider `CC(C)C[C@H](N)C(=O)O` [L-Leucine], for which the HSV-1 infection is 100%.

On to `COC(=O)c1ccccc1O` [Methyl salicylate], for which the HSV-1 infection was 81.4%.

As to `CCCCC(=O)N(Cc1ccc(-c2ccccc2-c2nn[nH]n2)cc1)C(C(=O)O)C(C)C.CCOC(=O)C(C)CC(Cc1ccc(-c2ccccc2)cc1)NC(=O)CCC(=O)O` (centres undefined) [Sacubitril/valsartan (LCZ696)], the HSV-1 infection is 116%.

Regarding `FC(F)(F)c1ccc(CNc2ccc(Cc3c[nH]c4ncc(Cl)cc34)cn2)cn1` [Pexidartinib (PLX3397)], the HSV-1 infection was 102%.

On to `Cc1ccccc1N1CCN(CCc2nnc3n2CCCC3)CC1` [Dapiprazole Hydrochloride], for which the HSV-1 infection was 135%.

Turning to `CC(C)C[C@H](NC(=O)CNC(=O)c1cc(Cl)ccc1Cl)B1OC(=O)C(CC(=O)O)(CC(=O)O)O1` [Ixazomib Citrate (MLN9708)], the HSV-1 infection was 80.4%.

For the compound `CCNC(=O)[C@@H]1CCCN1C(=O)[C@H](CCCNC(=N)N)NC(=O)[C@H](CC(C)C)NC(=O)[C@@H](CC(C)C)NC(=O)[C@H](Cc1ccc(O)cc1)NC(=O)[C@H](CO)NC(=O)[C@H](Cc1c[nH]c2ccccc12)NC(=O)[C@H](Cc1c[nH]cn1)NC(=O)[C@@H]1CCC(=O)N1` [Leuprorelin Acetate], the HSV-1 infection is 105%.

In the case of `CCNC(=O)[C@@H]1CCCN1C(=O)[C@H](CCCNC(=N)N)NC(=O)[C@H](CC(C)C)NC(=O)[C@@H](CC(C)C)NC(=O)[C@H](Cc1ccc(O)cc1)NC(=O)[C@H](CO)NC(=O)[C@H](Cc1c[nH]c2ccccc12)NC(=O)[C@H](Cc1c[nH]cn1)NC(=O)[C@@H]1CCC(=O)N1` [Leuprolide Acetate], the HSV-1 infection was 113%.

In the case of `O=C(O)c1ccc(-n2nc(-c3ccccc3O)nc2-c2ccccc2O)cc1` [Deferasirox], the HSV-1 infection was 79.8%.

On to `CC(C)(C)NC(=O)N[C@H](C(=O)N1C[C@H]2[C@@H]([C@H]1C(=O)NC(CC1CCC1)C(=O)C(N)=O)C2(C)C)C(C)(C)C` (some centres undefined) [Boceprevir], for which the HSV-1 infection was 110%.

On to `COc1c(C)c2c(c(O)c1C/C=C(\C)CCC(=O)O)C(=O)OC2` [Mycophenolic acid], for which the HSV-1 infection was 14.4% (active).

On to `C[C@H](Oc1ccc(S(C)(=O)=O)cc1C(=O)N1CCN(c2ncc(C(F)(F)F)cc2F)CC1)C(F)(F)F` [Bitopertin], for which the HSV-1 infection is 92.8%.

As for `CCCCCCCCOc1ccccc1C(=O)Nc1ccc(C(=O)OCC[N+](C)(CC)CC)cc1` [Otilonium Bromide], the HSV-1 infection is 60.5%.

On to `OC[C@@H](O)CN1CCN(c2ccccc2)CC1` [Levodropropizine], for which the HSV-1 infection was 64.9%.

As to `CC(C)Nc1cc(-c2c[nH]c(C(=O)N[C@H](CO)c3cccc(Cl)c3)c2)c(Cl)cn1`, the HSV-1 infection is 69.3%.

With `O=C(Cn1ccnc1[N+](=O)[O-])NCc1ccccc1` [Benznidazole], the HSV-1 infection was 115%.

As for `CC(C)C[C@H](NC(=O)CNC(=O)c1cc(Cl)ccc1Cl)B(O)O` [Ixazomib (MLN2238)], the HSV-1 infection is 77.3%.

Consider `N[C@@H]1CN(c2c(F)cc3c(=O)c(C(=O)O)cn([C@@H]4C[C@@H]4F)c3c2Cl)CC12CC2` [Sitafloxacin Hydrate], for which the HSV-1 infection is 111%.

On to `O=C([O-])[O-].[Na+].[Na+]` [Sodium carbonate], for which the HSV-1 infection is 88%.

Consider `NC(=O)c1nc(F)cnc1O` [Favipiravir (T-705)], for which the HSV-1 infection is 102%.

As for `O=C1/C(=C2\Nc3ccccc3C2=O)Nc2ccccc21` [Indigo], the HSV-1 infection is 105%.

Turning to `C=CCN1CCCC1CNC(=O)c1cc2nn[nH]c2cc1OC` (centres undefined) [Alizapride HCl], the HSV-1 infection was 55.1%.

Turning to `CNC(=O)[C@H](Cc1ccccc1)NC(=O)[C@H](CC(C)C)[C@H](CSc1cccs1)C(=O)NO` [Batimastat (BB-94)], the HSV-1 infection is 45.6%.

Regarding `CCOC(=O)[C@@H](N)Cc1ccc(-c2cc(O[C@H](c3ccc(Cl)cc3-n3ccc(C)n3)C(F)(F)F)nc(N)n2)cc1` [Telotristat Etiprate (LX 1606 Hippurate)], the HSV-1 infection was 80.1%.
